The assay concerns the target EPHA8. Kind of assay: pooled miR-30 sensor sort-seq; sequence = guide strand. The note with it: shRNA.
TCTGTCTCTCCGTGTAGCCGGC: the sensor-assay potency score (higher = more potent) is -0.777. TTTGAGGAACTGGCTTTCTTGT displayed a sensor-assay potency score (higher = more potent) of -1.09. Then TAGCTGAGGTCACAGTGGCAGG, with -1.64; and TGATAGTGCATCTTCTCCTCGT, with 0.0465. Sequence TCATACTCCAGGATGATGCCGT showed a sensor-assay potency score (higher = more potent) of 0.44. Turning to TTGCTGTCAACCAGGACGTTGC, the sensor-assay potency score (higher = more potent) is -1.32.

Sequence TCCATTCTGATAGTGCATCTTC showed a sensor-assay potency score (higher = more potent) of -0.518.

With TACATCTTGGGTGTGTCCCGCT, the sensor-assay potency score (higher = more potent) is -0.241. TCTGATAGTGCATCTTCTCCTC: the sensor-assay potency score (higher = more potent) came out at 0.0792. As to TGCATCTTCTCCTCGTCCGAGT, the sensor-assay potency score (higher = more potent) was -1.08. Sequence ATCGAGGACACTGACAATCTGG had a sensor-assay potency score (higher = more potent) of -0.163.

In turn, TTGACGGATCACCACCACCTGG returned a sensor-assay potency score (higher = more potent) of -1.47.

In the case of TCTCGTAGTACTTGATCTCATA, the sensor-assay potency score (higher = more potent) is -1.09.

TTTCCCGGTCTCCACCTCCATG: the sensor-assay potency score (higher = more potent) was -1.71.

TAGCCGGCACTGCACACGCATT returned a sensor-assay potency score (higher = more potent) of -1.71.

The sequence TCGATTTTGAGGAACTGGCTTT returned a sensor-assay potency score (higher = more potent) of -0.582.

The record behind these values is the OligoGym collection.
Note: reference of the scale not given here.
